We go through 99 molecules from PubChem BioAssay AID430 (Sanford-Burnham Center for Chemical Genomics, 2006).

About 1,100 (1.7%) of roughly 63,000 compounds were called active. This excerpt belongs to a sample that is enriched for actives. Results with a measured potency or affinity are listed apart. Unmarked numbers belong to inactive results. No stated cut-off is given here; in the data, active means cytotoxicity above about 50%; inactive means the rest.

A short description of the experiment: HPDE-C7 pancreatic duct cell viability loss – fluorescence, HTS (AID 430).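 Further: cells exposed to compound for 48 hours before viability readout; 0% = vehicle and 100% = reference cytotoxic drug.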 The conditions noted are these: HPDE-C7 pancreatic duct cells viability, at 10 µM, stronger effect = higher value.
As for `CCOC(=O)COc1cccc2c(=O)n(CC(=O)N3CCc4ccccc43)ccc12`, the cytotoxicity is -7.9%. For `Cc1oc(-c2cccc(Cl)c2)nc1CN1CCC(C(=O)N2CCN(c3ccccc3F)CC2)CC1`, the cytotoxicity is 54.5% (active). Turning to `CN(Cc1ccccc1)S(=O)(=O)c1ccc(C(=O)Nc2nnc(C3CC3)o2)cc1`, the cytotoxicity was 28.3%.

Turning to `Cc1ccc(-n2ncc3c(N4CCCC4)ncnc32)c(C)c1`, the cytotoxicity is -2.3%. Then `O=C(CC(SCc1ccco1)c1ccc(O)cc1)c1cccs1` (centres undefined), with 54.4% (active); and `CCOC(=O)c1csc(Nc2nc3ccc(F)cc3s2)n1`, with 40.1%; and `CCOC(=O)c1ccccc1NC(=O)c1ccccc1SC`, with 25.3%.

As for `CCN(CC)c1ccc(-c2nn3c(-c4cccnc4)nnc3s2)cc1`, the cytotoxicity is 43.2%. With `Cc1cc2c(c(=O)o1)C1(C(=O)N(C)c3ccccc31)C(C#N)=C(N)O2` (centres undefined), the cytotoxicity is -8.3%. Then `Nc1c(C(=O)NC2CCCCC2)c2nc3ccccc3nc2n1/N=C/c1ccco1`, with 5.1%; and `O=C1CC(c2ccco2)CC(O)=C1C=Nc1cc(Cl)ccc1O` (centres undefined), with 55.5% (active); and `Cc1cccc(S(=O)(=O)C(C#N)c2nc3ccccc3nc2N2CCCC2)c1` (centres undefined), with -7.1%.

As to `COc1ccc(C(C#N)Nc2ccccc2OC)cc1` (centres undefined), the cytotoxicity is -4.6%.

For `Cc1cc(N2C(=O)C(=O)/C(=C(/O)c3ccc(Cl)cc3)C2c2cccc(Br)c2)no1` (centres undefined), the cytotoxicity was 56.2% (active). With `Cc1cccc(N(C(=O)Cn2nnc3ccccc32)C(C(=O)NCc2ccco2)c2ccncc2)c1` (centres undefined), the cytotoxicity is 5.1%.

Take `CCCOc1ccc(C2c3c(oc4cc(C)c(C)cc4c3=O)C(=O)N2CCCN(C)C)cc1` (centres undefined): the cytotoxicity was -4.2%. Consider `O=c1[nH]c(NCCO)nc2c1C1(CCCCC1)Cc1ccccc1-2`, for which the cytotoxicity is 13.1%.

Consider `C=CCNC(=O)C1CC(c2cccc(OC)c2)=NO1` (centres undefined), for which the cytotoxicity is -8.4%. `CSCCC(NC(=O)OC(C)(C)C)C(=O)NC(CC(C)C)C(N)=O` (centres undefined): the cytotoxicity was -35.4%. On to `CCOc1ccc2[nH]c(=O)c(CN(Cc3cccs3)Cc3nnnn3C(C)(C)CC)cc2c1`, for which the cytotoxicity is 12.9%.

Take `Cc1onc(-c2ccccc2)c1C(=O)NCc1cccnc1`: the cytotoxicity is 4.9%. For the molecule `CC(=O)N1C(=O)C2(Nc3ccccc3N2)c2ccccc21`, the cytotoxicity is -0.7%.

`Cc1cccc(-n2nnc(C(=O)Nc3ccc(F)cc3)c2N)c1`: the cytotoxicity was 15.2%. For `Cc1c(C(=O)NCc2cccnc2)oc2ccc(S(=O)(=O)N3CC(C)CC(C)C3)cc12` (centres undefined), the cytotoxicity is 43%. For `COc1ccc(CN(C(=O)CSc2nnc(-c3ccccc3F)o2)c2ccc(F)cc2)cc1`, the cytotoxicity was 6.6%.

Turning to `O=C(c1ccc(Br)s1)N1CCN(Cc2ccc3c(c2)OCO3)CC1`, the cytotoxicity is 11.8%. The result for `CN1CCN(C(c2cccnc2)c2ccc3cccnc3c2O)CC1` (centres undefined) reads -9.1%; that for `CCOC(=O)c1[nH]c2ccc(F)cc2c1NC(=O)C(C)N1CCc2cc(OC)c(OC)cc2C1` (centres undefined), 58.6% (active); that for `CCn1c2c(c3cc(Cl)ccc31)CCCC2=O`, -0.8%. For `S=C(N=Nc1ccccc1)NNc1ccccc1`, the cytotoxicity was 58.8% (active).

Consider `O=C(Nc1ccc2oc(-c3ccccc3)nc2c1)c1ccc2c(c1)OCCO2`, for which the cytotoxicity is 13.4%. Turning to `CCOC(=O)c1cnn2c(C)cc(-c3ccc(F)cc3)nc12`, the cytotoxicity is -7.6%.

Take `c1ccc(CCc2nc(-c3ccccn3)no2)cc1`: the cytotoxicity is 6.2%.

In the case of `Cc1oc(C(=O)O)cc1CSc1nnc(-c2ccccc2)n1C`, the cytotoxicity is -2.3%. As to `CCOC(=O)c1c(C)oc2c1c(C=NCc1ccccn1)c(O)c1ccccc12`, the cytotoxicity was 91% (active). With `CCn1c(SCC(=O)N2CCN(c3ccccc3F)CC2)nnc1-c1ccoc1C`, the cytotoxicity was -0.9%.

With `Cc1csc(NC(=O)CSc2nnc(-c3ccc(S(=O)(=O)N4CCCC4)cc3)o2)n1`, the cytotoxicity was -13.8%.

For `CS(=O)(=O)N1CCc2cc(-c3csc(NC(=O)Cc4cccs4)n3)ccc21`, the cytotoxicity is -7.8%. Regarding `Clc1ccc(C2=Nn3c(nnc3-c3n[nH]c4c3CCC4)SC2)cc1Cl`, the cytotoxicity was 76.8% (active). The result for `Cc1ccc(-c2cc(-c3ccc(F)cc3)nc(N)c2C#N)o1` reads 20.1%; that for `CCN1CCN(Cc2cc(=O)oc3cc(C)cc(C)c23)CC1`, 2.1%. For the molecule `O=C(O)CC(c1ccc(Cl)cc1)N1C(=O)CCC1=O` (centres undefined), the cytotoxicity is -2.8%. In the case of `Cn1cc(S(=O)(=O)Cc2ccc(F)cc2)c2ccccc21`, the cytotoxicity was 8.8%. `CCCN1CC23C=CC(O2)C(C(=O)O)C3C1=O` (centres undefined): the cytotoxicity was -2.8%.

In the case of `COC(=O)c1ccccc1OC(=O)c1ccc(Br)o1`, the cytotoxicity was 7.5%. In the case of `CC(=O)N1CCN(C2c3cccc4cccc(c34)C2NS(=O)(=O)c2ccccc2)CC1` (centres undefined), the cytotoxicity is -18.7%.

In the case of `COc1cc(C2Nc3cccc4cccc(c34)N2)ccc1OC(C)=O`, the cytotoxicity is 41.1%.

With `CCOC(=O)c1c(C2CCN(C(=O)OCC)CC2)nc2ccccn12`, the cytotoxicity is 0%. Consider `FC(F)(F)c1cc(-c2ccco2)nc(-n2cnc3ccccc32)n1`, for which the cytotoxicity was 0%. On to `O=C(CN1CCN(CCOCCO)CC1)N1c2ccccc2Sc2ccc(Cl)cc21`, for which the cytotoxicity was -24.7%.

`CCn1c(C)c(C(C)=O)c(N2CCCCC2)nc1=S`: the cytotoxicity was -8.3%. Turning to `CCOc1cc(C(=O)N2CCc3cc(OC)c(OC)cc3C2)ccc1OC(F)F`, the cytotoxicity was 82.5% (active).

Turning to `COc1ccc(C(O)P(=O)(O)CCc2ccccc2)cc1` (centres undefined), the cytotoxicity was -28.1%. Regarding `O=C(O)C1C2C=CC3(CN(Cc4ccco4)C(=O)C13)O2` (centres undefined), the cytotoxicity is -6.3%. Take `CCOC(=O)c1c(C)[nH]c(C(=O)OCC(=O)N2CCc3ccccc32)c1C`: the cytotoxicity was -15.4%. For `COc1cccc(Oc2cncnc2-c2ccc(OC)cc2O)c1`, the cytotoxicity is 20.3%. For the molecule `C=CCNc1nc(-c2cccc(OC)c2O)nc2ccccc12`, the cytotoxicity was -3%.

With `COc1ccc(OC)c(NC(=O)c2nnn(Cc3ccc(Br)cc3F)c2N)c1`, the cytotoxicity was 18.8%. As to `COC(=O)Nc1nc2ccc(Sc3ccccc3)cc2[nH]1`, the cytotoxicity is 60.6% (active). As for `CC1=CC(=C(C#N)c2nc3ccccc3s2)C=C(C)N1Cc1ccco1`, the cytotoxicity was 10.5%. Regarding `O=C(O)c1ccc2c3c(ncnc13)-c1ccccc1C2=O`, the cytotoxicity is 75.6% (active). With `CCOC(=O)c1ccc(NC(=O)CSc2nc3c(c(=O)n2C)SC(C)C3)cc1` (centres undefined), the cytotoxicity is 1.1%. As for `CCN(CC)C(C(=O)Nc1ccc2c(c1)OCO2)c1ccccc1` (centres undefined), the cytotoxicity is 5%. On to `COc1ccc2sc(C)nc2c1NC(C)=O`, for which the cytotoxicity was -5.3%. On to `COC(=O)c1cc2c(cc1Cl)SC(=NCCCN1CCOCC1)NS2(=O)=O`, for which the cytotoxicity is -1.2%. For the molecule `CC(C)(C)c1ccccc1OCC(=O)NCCC(=O)O`, the cytotoxicity was -12.2%. On to `COc1cc(-c2ccccc2)nc(N)n1`, for which the cytotoxicity is -3.4%.

Regarding `O=C1c2ccccc2C(=O)N1CCSc1nnc(-c2ccco2)n1Cc1ccccc1`, the cytotoxicity is 4.3%. As to `COc1cc(C)c(C(C)C)cc1S(=O)(=O)N1CCN(C)CC1`, the cytotoxicity is -22.7%.

Regarding `Cc1ccc(C(=O)Nc2nc3ccccc3n2CCN2CCCC2)cc1`, the cytotoxicity is 1.6%. Then `O=C(N1CCN(c2ccccn2)CC1)N1c2ccccc2Sc2ccccc21`, with 66.7% (active); and `O=C1c2[nH]nc(-c3ccccc3O)c2C(c2ccccc2)N1Cc1ccco1` (centres undefined), with 21.9%. With `CCOC1(NC(=O)c2ccccc2)C(C)=CC(=O)C=C1C`, the cytotoxicity was -9.8%. Consider `CCOc1ccc(N2C(=O)c3ccc(C(=O)OCc4c(C)noc4C)cc3C2=O)cc1`, for which the cytotoxicity is -3.6%. Take `COc1ccc(CC(=O)Nc2ccc(-c3noc(-c4cccc(OC)c4)n3)cc2)cc1`: the cytotoxicity is 1%.

As to `OC(COc1ccccc1)CN1C2=NCCCN2c2ccccc21` (centres undefined), the cytotoxicity was 4.3%. In the case of `O=C(Nc1ccccc1)N(Cc1cccs1)C1CCCC1`, the cytotoxicity was -7.6%. For `N=c1n(CC(=O)O)c2ccccc2n1Cc1ccccc1Cl`, the cytotoxicity is -13.9%. Consider `CCc1c(C)sc(NC(=O)c2cccs2)c1C(=O)OC(C)C`, for which the cytotoxicity is 58.9% (active).

As for `CC(=O)c1sc(-c2c(C)nc3sccn23)nc1C1CCCC1`, the cytotoxicity was 4.9%.

Turning to `c1coc(-c2nnc(NC3=NCCC3)o2)c1`, the cytotoxicity was 7.5%.

Take `CCSC1=C(C#N)C(c2ccccc2OC)CC(=O)N1` (centres undefined): the cytotoxicity was -4.8%.

As to `CCOc1ccc(C(=O)N2CCN(c3ccccc3)CC2)cc1OCC`, the cytotoxicity is -51.5%.

Turning to `CC1(C)COCN1S(=O)(=O)c1ccc(C(=O)Nc2nnc(-c3ccc(Cl)s3)o2)cc1`, the cytotoxicity is 95.1% (active). In the case of `O=C(c1cc(F)c(F)cc1Cl)N1CCCCC1`, the cytotoxicity was -3%. For `Cc1nc(NC(=O)c2ccco2)sc1C(=O)Nc1ccc(Br)cc1`, the cytotoxicity was 65.7% (active). In the case of `O=C(c1ccco1)N1CCN(C(=O)c2ccccc2OC(=O)C23CC4CC(CC(C4)C2)C3)CC1`, the cytotoxicity was -9.7%. In the case of `COC(=O)c1ccc(OCC(O)Cn2nnc3ccccc32)cc1` (centres undefined), the cytotoxicity is 3.4%. Then `CCCCCC(=O)N1CCN(c2ccc(C(C)=O)cc2F)CC1`, with -3.3%; and `CCOC(=O)N1CCN(c2c(-c3ccc(C(C)C)cc3)c(=O)c2=O)CC1`, with 1.3%; and `COc1ccc(C(=O)N2CCc3cc(OC)c(OC)cc3C2)cc1OC`, with 5.8%. Regarding `Cc1[nH]c(=O)[nH]c(=O)c1S(=O)(=O)N1CCCC(C(=O)NCCc2ccc(Cl)cc2)C1` (centres undefined), the cytotoxicity was -9.4%. Regarding `O=S(=O)(c1ccc(OCC(O)CNCc2ccco2)c(Cl)c1)N1CCOCC1` (centres undefined), the cytotoxicity was -9.8%.

Consider `OC(CCN1CCCC1)(c1ccccc1)C1CCCCC1` (centres undefined), for which the cytotoxicity is 8.5%. Then `COc1cccc(-c2nnc(NC(C)=O)o2)c1`, with 7.6%. `CCc1c(O)nc(SCC(=O)Nc2ccc(C)cc2)n(C2CCCCC2)c1=O`: the cytotoxicity was 51.2% (active).

For the molecule `CCOC(=O)Oc1ccc2oc(=O)cc(C)c2c1`, the cytotoxicity is 4.4%. In the case of `COc1ccccc1-n1nnnc1SCc1ccccc1`, the cytotoxicity was -13.8%.

With `COc1cccc(OCc2nc3ncc(Br)cc3[nH]2)c1`, the cytotoxicity is 61.9% (active).
